# PubChem BioAssay AID430 (Sanford-Burnham Center for Chemical Genomics, 2006)
# Screen size: about 63,000 compounds; about 1,100 (1.7%) were called active. The entries come from a sample that favours actives as a whole. Potency and affinity values are given separately. A number with no mark means an inactive call. No stated cut-off is given here; in the data, active means cytotoxicity above about 50%; inactive means the rest.
# Assay: cytotoxicity in HPDE-C7 cells, cell-based, fluorescence, HTS (AID 430);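 further: cells exposed to compound for 48 hours before viability readout; 0% = vehicle and 100% = reference cytotoxic drug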
# Settings: HPDE-C7 pancreatic duct cells viability, at 10 µM, stronger effect = higher value
row,SMILES,cytotoxicity
1,Cc1cc(=O)[nH]c(SCc2cc(=O)n3nc(C)sc3n2)n1,2.5%
2,CCOc1ccc(-c2[nH]ncc2Oc2ccccc2OC)c(O)c1,65.8% (active)
3,C1CCN(c2nc(N3CCCC3)nc(N3CCNCC3)n2)C1,2.6%
4,COc1ccc(-c2noc(CCC(=O)N3CCN(c4cc(C)ccc4C)CC3)n2)cc1,11.6%
5,COC(=O)c1nc2nc(C)cc(C(F)(F)F)n2n1,-8.4%
6,CCCc1n[nH]c2c1C(=O)CC(C)(C)C2,1.7%
7,COc1cc(C2c3c(n[nH]c3C)C(=O)N2c2ccc(C)cc2)ccc1O (centres undefined),53.1% (active)
8,COC(=O)/C=C/S(=O)(=O)c1ccc(NC(C)=O)cc1,102% (active)
9,CC1CCCN(c2ncnc3c2cnn3-c2ccccc2)C1 (centres undefined),-9.4%
10,Nc1ccc(-c2cc(N)n(-c3ccccc3)n2)cc1,14.8%
11,O=C(O)COc1ccc2nsnc2c1Cl,-25.1%
12,CC(C)c1nnc(NC(=O)CCS(=O)(=O)c2nc(-c3cccs3)cc(C(F)(F)F)n2)s1,87% (active)
13,Cc1cc(C)n(S(=O)(=O)Cc2ccccc2)n1,-8.3%
14,CCOC(=O)c1cc(-c2ccncc2)nc2c1c(C)nn2C,4%
15,O=C(Cc1cn2ccsc2n1)Nc1cccc2cnccc12,11.4%
16,CCCCN(C(=O)NC(=O)Nc1ccccc1OC)S(C)(=O)=O,-3.1%
17,O=C(Nc1cnn(Cc2ccc(F)cc2)c1)c1cc2nc(-c3ccco3)cc(C(F)(F)F)n2n1,38.9%
18,Cc1cccc(-n2nnc(C(=O)Nc3ccc(F)cc3)c2N)c1,15.2%
19,CCOC(=O)C1=C(CSc2nc(C)ccc2C#N)OC(N)=C(C#N)C1c1cccc(OC)c1OC (centres undefined),59.3% (active)
20,COc1ccccc1N1CCN(c2cc(N3CCCC3)nc(C)n2)CC1,2.7%

row,SMILES,cytotoxicity
1,COC(=O)c1ccc2c(=O)n(CCCN3CCOCC3)c(=S)[nH]c2c1,2.7%
2,COc1ccc2sc(C)nc2c1NC(C)=O,-5.3%
3,Cn1c(=O)[nH]c(=O)c2c1nc(CN1CCN(c3cccc(Cl)c3)CC1)n2Cc1ccccc1Cl,-3.5%
4,CCOC(=O)Cc1csc(NC(=O)CSc2ncnc3c2cnn3-c2ccccc2Cl)n1,57.4% (active)
5,c1ccc(-c2nc(N3CCN(c4ccccc4)CC3)nc(-n3ccnc3)n2)cc1,43%
6,CC(=O)Nc1ccc(S(=O)(=O)N2CCN(c3cccc(C)c3C)CC2)cc1,54.3% (active)
7,Cc1ccc2[nH]c(=O)c(CN(Cc3nnnn3C3CCCC3)C3CCCCC3)cc2c1,9.3%
8,C=CCOc1nc2c(c(=O)n(C)c(=O)n2C)n1Cc1ccc(Cl)cc1,59.6% (active)
9,COCCn1c(N)c(S(=O)(=O)c2cccs2)c2nc3ccccc3nc21,5%
10,Cn1c(=O)n(C)c2cc(NS(C)(=O)=O)ccc21,-29.4%
11,CCc1cc(C(=O)COc2ccccc2F)c(O)cc1O,5.5%
12,CCOc1cc2[nH]c(=S)n(CC3CCCN3CC)c(=O)c2cc1OCC (centres undefined),4.2%
13,N#Cc1nc(-c2ccc(OCc3ccc(Cl)cc3)cc2)oc1NCCCn1ccnc1,-0.4%
14,CCS(=O)(=O)n1nc(-c2ccccc2)cc1N,1%
15,COc1ccccc1C(=O)NCc1ccncc1,-7.2%
16,CCCCNC(=O)c1c(N)n(/N=C/c2ccccn2)c2nc3ccccc3nc12,50.5% (active)
17,CCN(CC)c1ccc2c(C)c(CN3CCOCC3)c(=O)oc2c1,24.1%
18,Nc1nnc2c(n1)CCCC2,2.7%
19,Cc1nc(N2CCN(c3ccccc3)CC2)[nH]c(=O)c1Cc1cccc2ccccc12,7.5%
20,CCC(=O)Nc1ccc(S(=O)(=O)Nc2cccc(C)c2)cc1OC,3.2%

row,SMILES,cytotoxicity
1,Nc1ccccc1OCCOCCOCCOc1ccccc1N,5.3%
2,O=C(c1ccc(F)cc1)c1ccc(N2CCCC2)cc1,-17.7%
3,CCOC(=O)CN(C(=O)CSc1nnc(-c2ccncc2)n1CCCN(C)C)c1ccccc1,-4.8%
4,CCCC(c1nnnn1C(C)(C)CC)N(Cc1ccco1)Cc1cc2ccc(OC)cc2[nH]c1=O (centres undefined),72.9% (active)
5,CC(=O)N1CCN=C1SCc1ccccc1,3%
6,COc1ccc(N2C(=O)CCC(C(=O)c3ccccc3)=C2C)cc1,-2.2%
7,COc1ccc(C2(O)CCN(Cc3nnnn3Cc3ccc(C)cc3)CC2)cc1,-4.4%
8,CCN1CCN(c2cc(=O)n(C3CCCCC3)c(=O)[nH]2)CC1,-14.2%
9,CCCC(=O)c1ccc(N2CCN(C(=O)c3ccc(Br)cc3)CC2)c(F)c1,-6.3%
10,CC1=C(C(=O)OCC2CCCO2)C(c2cccc(O)c2)NC(=O)N1 (centres undefined),-6.4%
11,Cc1cccc(S(=O)(=O)c2c(N)n(/N=C/c3ccco3)c3nc4ccccc4nc23)c1,26.6%
12,COc1ccc(Nc2nc(N3CCCC3)c3ccccc3n2)cc1,27.2%
13,Cn1c(NCC2CCCO2)nc2c1c(=O)n(Cc1ccccc1)c(=O)n2C (centres undefined),4.9%
14,Cc1ccc(C(=O)NC(Cc2c[nH]c3ccccc23)C(=O)O)o1 (centres undefined),-0.1%
15,COc1ccccc1NCCC(=O)OCC(=O)Nc1ccc(Cl)cn1,10.3%
16,COc1ccc(CNc2nc3c(c(=O)[nH]c(=O)n3C)n2Cc2ccccc2C)cc1,-5.5%
17,COc1ccccc1NC(=O)N(Cc1ccco1)Cc1cc2c(C)ccc(C)c2[nH]c1=O,22.4%
18,CCOC(=O)N1CCN(C(=O)c2ccc3c(c2)sc2nc(-c4ccccc4)cn23)CC1,2.8%
19,Cc1ccccc1-n1c(SCc2cc(=O)n3ccccc3n2)nc2[nH]ncc2c1=O,-8%
